Inconclusive results are not listed. Activity calls are given as the source filed them. Calls come from the whole dose curve; as a rule, active = well fitted curve in the direction sought with a large enough effect; inconclusive = small, poorly fitted or top-dose-only effect, or another doubt; inactive = no such curve, though single readings can be large; an effect the other way counts as inactive or inconclusive.
What was measured:
[1] = Cellular Toxicity (caspase-3) Mesangial (AID 660); conditions: mesangial cells, normalized: DMSO 0%, 100 µM tamoxifen 100%; at 91.7 µM (top of the series);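 note: combined caspase 3 and 7 activity read by Caspase-Glo luminescence; cells exposed to compound for 16 h before the caspase read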
Outline: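 Mesangial cells, 1000/well, 5 h settle at 37 °C; compound 16 h, 37 °C; Caspase-Glo 3/7 reagent 20 min RT; luminescence. Norm.: DMSO = 0%, tamoxifen 100 uM = 100%. AC50, Hill fit.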

[2] = Cellular Toxicity (caspase-3) H-4-II-E (AID 663); conditions: H-4-II-E rat hepatoma, scaled: DMSO 0%, 100 µM tamoxifen 100%; at 92.2 µM (top of the series);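 note: cells exposed to compound for 16 hr before readout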
Outline: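 Luminescence from caspase-cleaved aminoluciferin substrate, read 20 min after reagent addition, reports caspase 3/7 activation in rat H-4-II-E cells after 16 hr compound exposure. Normalized to DMSO (basal) and 100 uM tamoxifen (100%); AC50 from Hill fits.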

[3] = Cellular Toxicity (caspase-3) Renal Proximal Tubule (AID 667); conditions: Potency: caspase-3 activation;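 note: cells exposed to compound for 16 hours at 37 °C before detection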; note: potency is the fitted concentration of half-maximal effect;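 for caspase-3 activation: 0% = DMSO basal and 100% = 10 µM staurosporine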
Outline: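 Freshly isolated primary rat kidney proximal tubule cells, 1000/well, treated 16 hr at 37 °C, then Caspase-Glo 3/7 luminescence after 1 hr. Normalized to DMSO and 10 uM staurosporine; AC50 from Hill fit.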

[4] = target: Cytochrome P450 3A4 (Homo sapiens) (UniProt P08684); test: qHTS Assay for Activators of Cytochrome P450 3A4 (AID 885); note: nearly all actives have a fitted effect of over 65% in size
Outline: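 Signal was normalized against complete inhibition by 57 uM ketoconazole. The reaction used 20nM CYP3A4 with 25uM Luciferin-PPXE, 10-min compound preincubation and a 60-min NADPH-supported step at RT.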

[5] = MultiTox-Fluor Cytotoxicity Assay - LYMP1-003 - Dead Cells (AID 961); note: nearly all actives have a fitted effect of over 70% in size; note: potency is the fitted concentration of half-maximal effect
Outline: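 Dead-cell protease release, detected as bis-AAF-R110 fluorescence at 485/520 nm, was measured in LYMP1-003 cells after 16 h compound treatment at 37 C. AC50 values came from Hill-modeled qHTS curves normalized to DMSO (0%) and 15 uM tetraoctylammonium bromide (100%).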

[6] = MultiTox-Fluor Cytotoxicity Assay - LYMP1-003 - Live Cells (AID 962);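 note: cells exposed to compound for 16 hours at 37 °C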; note: potency is the fitted concentration of half-maximal effect
Outline: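 qHTS, 1536-well; 2500 cells/well LYMP1-003; 5 hr 37 C settle; cpd 16 hr 37 C; MultiTox-Fluor reagent 60 min RT; live-cell protease fluor. 405/510; Hill-fit AC50; tetraoctylammonium bromide pos. ctrl.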

[7] = Cell Viability - LYMP1-003 - Assay at 24 hr (AID 963); note: potency is the fitted concentration of half-maximal effect
Outline: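 Cells seeded at 2500/well, 5 hr at 37 C; compounds added; 24 hr at 37 C; CellTiter-Glo added, 30 min room temperature; luminescence read. Decrease in ATP taken as cytotoxicity, AC50 from Hill modelling.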

[8] = Cell Viability - LYMP1-003 - Assay at 40 hr (AID 964); note: nearly all actives have a fitted effect of over 60% in size; note: potency is the fitted concentration of half-maximal effect
Outline: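 Cells were seeded at 2500 per well and incubated 5 hr at 37 C. Compounds were added across a concentration series and left 40 hr at 37 C. CellTiter-Glo was added for 30 min at room temperature before luminescence reading.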

[9] = Cell Viability - LYMP2-003 (AID 965);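 note: cells exposed to compounds for 24 h before reading; nearly all actives have a fitted effect of over 50% in size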; note: potency is the fitted concentration of half-maximal effect
Outline: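 Human lymphoblastoid LYMP2-003 cells, 2500/well, exposed to compounds for 24 h at 37 C in complete medium. Viability read as intracellular ATP by CellTiter-Glo luminescence; AC50 from Hill-equation fits of qHTS concentration-response data.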

[10] = Cellular Toxicity (caspase-3) SK-N-SH (AID 661);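 note: 0% = DMSO basal and 100% = 10 µM staurosporine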
Outline: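 Human neuroblastoma SK-N-SH, 1500 cells/well, 5 hr pre-incubation, then compound 16 hr, 37 °C. Caspase-Glo 3/7 reagent, 1 hr RT, luminescence. Norm. to DMSO/10 uM staurosporine; Hill-fit AC50.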

[11] = Cellular Toxicity (caspase-3) Hek293 (AID 664); conditions: HEK293 caspase-3 activation, DMSO = 0%, 100 µM tamoxifen = 100%; at 92.2 µM (top of the series);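 note: cells exposed to compound for 16 h at 37 °C before readout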
Outline: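 Cells plated, 5 hr at 37 °C; compounds added; 16 hr at 37 °C; Caspase-Glo 3/7 reagent, 20 min RT; luminescence read. Activation expressed relative to DMSO and 100 uM tamoxifen, AC50 by Hill model.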

[12] = Cellular Toxicity (caspase-3) N2a (AID 665);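 note: compound exposure lasted 16 h at 37 °C before readout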
Outline: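 N2a cells, 1500/well, 5 h settle at 37 °C; cpd 16 h, 37 °C; Caspase-Glo 3/7, 1 h RT; luminescence. Norm: DMSO = 0, 10 uM staurosporine = 100%. AC50, Hill fit.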

[13] = Cellular Toxicity (caspase-3) NIH 3T3 (AID 666);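 note: 0% = DMSO basal and 100% = 100 µM tamoxifen stimulation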
Outline: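 Luminescence from aminoluciferin released by caspase-3/7 cleavage of a peptide substrate served as read-out. Mouse fibroblast NIH 3T3 cells were exposed to compounds over a concentration range for 16 hours, and AC50 values came from standard Hill modelling.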

[14] = target: Cytochrome P450 3A4 (Homo sapiens) (UniProt P08684); test: qHTS Assay for Inhibitors and Substrates of Cytochrome P450 3A4 (AID 884); note: % is set by controls: 0 for no effect and ±100 for the full control effect; nearly all actives have a fitted effect of over 50% in size
Outline: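 20 nM human CYP3A4 with 25 uM Luciferin-PPXE (at KM) in 200 mM KPO4, preincubated 10 min with compound; NADPH regeneration started a 60 min RT reaction. Luciferin detected by luminescence, normalized to 57 uM ketoconazole as full inhibition.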

[15] = Cell Viability - LYMP2-001 (AID 921);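 note: 0% = DMSO only and full inhibition = tetraoctylammonium bromide control wells; nearly all actives have a fitted effect of over 70% in size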
Outline: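 Human lymphoblastoid LYMP2-001 cells, 2500 per well, in complete medium, treated 24 h at 37 C. Viability from cellular ATP by CellTiter-Glo luminescence; AC50 from Hill-equation fits of qHTS concentration-response.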

[16] = MultiTox-Fluor Cytotoxicity Assay - LYMP1-001 - Dead Cells (AID 946)
Outline: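 Cytotoxicity as increased dead-cell protease fluorescence (bis-AAF-R110, 485/520 nm), read 60 min after MultiTox-Fluor reagent. Human lymphoblastoid line exposed 16 h; Hill-fitted AC50, with DMSO as 0% and 15 uM tetraoctylammonium bromide as 100%.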

[17] = MultiTox-Fluor Cytotoxicity Assay - LYMP1-001 - Live Cells (AID 947);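 note: 0% = DMSO only and full inhibition = tetraoctylammonium bromide control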
[18] = Cell Viability - LYMP1-002 - Assay at 16 hr (AID 948);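 note: 0% = DMSO alone and full effect = 92 µM tetraoctylammonium bromide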
Outline: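 LYMP1-002 human lymphoblastoid cells, 2500/well, were treated with compounds for 16 hr at 37 C in complete medium. Viability was read as intracellular ATP by CellTiter-Glo luminescence, and AC50 was derived from a Hill fit to concentration-response data.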

[19] = MultiTox-Fluor Cytotoxicity Assay - LYMP1-002 - Live Cells (AID 955); note: % is set by controls: 0 for no effect and ±100 for the full control effect
Outline: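 Read-out is live-cell protease activity (cell-permeant GF-AFC substrate, fluorescence Ex/Em=405/510), where a decrease indicates acute toxicity. Human lymphoblastoid cells were treated 16 hours at 37 C in a concentration series, and AC50 values came from standard Hill modelling.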

[20] = MultiTox-Fluor Cytotoxicity Assay - LYMP1-002 - Dead Cells (AID 960); note: nearly all actives have a fitted effect of over 60% in size
Outline: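 LYMP1-002 cells 2500/well; 5 hr 37 C pre-incubation; compound 16 hr 37 C; MultiTox-Fluor reagent 60 min RT; dead-cell fluor Ex/Em 485/520. Norm. to DMSO (0%) vs 15 uM tetraoctylammonium bromide (100%); Hill AC50.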

Chain of Cytochrome P450 3A4 (Homo sapiens) (P08684 whole entry, looked up): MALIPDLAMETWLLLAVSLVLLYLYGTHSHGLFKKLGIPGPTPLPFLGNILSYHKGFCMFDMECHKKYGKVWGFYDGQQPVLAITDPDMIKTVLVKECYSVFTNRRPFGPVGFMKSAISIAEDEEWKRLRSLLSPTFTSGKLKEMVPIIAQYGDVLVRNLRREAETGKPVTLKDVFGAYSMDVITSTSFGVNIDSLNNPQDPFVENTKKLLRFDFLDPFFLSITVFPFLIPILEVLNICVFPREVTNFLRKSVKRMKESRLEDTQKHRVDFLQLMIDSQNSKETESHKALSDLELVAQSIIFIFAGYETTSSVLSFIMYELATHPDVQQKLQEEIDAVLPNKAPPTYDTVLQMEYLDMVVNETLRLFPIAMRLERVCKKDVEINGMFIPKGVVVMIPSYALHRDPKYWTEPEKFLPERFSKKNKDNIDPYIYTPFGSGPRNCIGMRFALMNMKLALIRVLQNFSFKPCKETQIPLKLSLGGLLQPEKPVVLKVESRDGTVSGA

CC1=C(/C=C/C(C)=C/C=C/C(C)=C\C=O)C(C)(C)CCC1
inactive: outcome [4]
active: caspase-3 activation [1] 90.3% | caspase-3 activation [2] 113% | Potency [3] 31.6 µM | Potency [5] 31.6 µM | Potency [6] 50.1 µM | Potency [7] 63.1 µM | Potency [8] 50.1 µM | Potency [9] 39.8 µM

COC(=O)CS
inactive: caspase-3 activation [1] -1.25% | outcome [10] | caspase-3 activation [11] -1.02% | outcome [12] | outcome [13] | Potency [3] | Potency [14] | Potency [15] | outcome [16] | outcome [17] | outcome [18] | outcome [19] | outcome [20] | Potency [5] | Potency [6] | Potency [7] | Potency [8] | Potency [9]

O=C(Cl)c1ccccc1[N+](=O)[O-]
inactive: caspase-3 activation [1] -1.02% | outcome [10] | caspase-3 activation [11] 1.55% | outcome [12] | outcome [13] | Potency [3] | Potency [14] | Potency [15] | outcome [16] | outcome [17] | outcome [18] | outcome [19] | outcome [20] | Potency [5] | Potency [6] | Potency [7] | Potency [8] | Potency [9]

C=CCCCC
inactive: caspase-3 activation [1] -0.265% | outcome [10] | caspase-3 activation [11] 1.21% | outcome [12] | outcome [13] | Potency [3] | Potency [14] | Potency [15] | outcome [16] | outcome [17] | outcome [18] | outcome [19] | outcome [20] | Potency [5] | Potency [6] | Potency [7] | Potency [8] | Potency [9]

FB(F)F
inactive: caspase-3 activation [1] 3.07% | outcome [10] | caspase-3 activation [11] 2.37% | outcome [12] | outcome [13] | Potency [3] | Potency [14] | Potency [15] | outcome [16] | outcome [17] | outcome [18] | outcome [19] | outcome [20] | Potency [5] | Potency [6] | Potency [7] | Potency [8] | Potency [9]

CSCCC=O
inactive: caspase-3 activation [1] 0.0965% | outcome [10] | caspase-3 activation [11] -2.79% | outcome [12] | outcome [13] | Potency [3] | Potency [14] | Potency [15] | outcome [16] | outcome [17] | outcome [18] | outcome [19] | Potency [5] | Potency [6] | Potency [7] | Potency [8] | Potency [9]

Oc1c(Cl)ccc(Cl)c1Cl
inactive: caspase-3 activation [1] 0.532% | outcome [10] | caspase-3 activation [11] 4.28% | outcome [12] | outcome [13] | Potency [3] | Potency [14] | Potency [15] | outcome [16] | outcome [17] | outcome [18] | outcome [19] | outcome [20] | Potency [5] | Potency [6] | Potency [7] | Potency [8] | Potency [9]

NS(=O)(=O)O
inactive: caspase-3 activation [1] 1.36% | outcome [10] | caspase-3 activation [11] 1.35% | outcome [13] | Potency [3] | Potency [14] | Potency [15] | outcome [16] | outcome [18] | outcome [19] | outcome [20] | Potency [5] | Potency [6] | Potency [7] | Potency [8] | Potency [9]

CC(C)(c1cc(Br)c(OCC(Br)CBr)c(Br)c1)c1cc(Br)c(OCC(Br)CBr)c(Br)c1 (stereo unspecified)
inactive: caspase-3 activation [1] 0.758% | outcome [10] | caspase-3 activation [11] 16.5% | outcome [13] | Potency [3] | Potency [14] | Potency [15] | outcome [16] | outcome [17] | outcome [18] | outcome [19] | outcome [20] | Potency [5] | Potency [6] | Potency [7] | Potency [8] | Potency [9]

O=[N+]([O-])c1ccc(NCCO)c(OCCO)c1
inactive: caspase-3 activation [1] 0.383% | outcome [10] | caspase-3 activation [11] 0.203% | outcome [12] | outcome [13] | Potency [3] | Potency [14] | Potency [15] | outcome [16] | outcome [17] | outcome [18] | outcome [19] | outcome [20] | Potency [5] | Potency [6] | Potency [7] | Potency [8] | Potency [9]

CC(=O)Nc1ccc(N)cc1
inactive: caspase-3 activation [1] 0.253% | outcome [10] | caspase-3 activation [11] -0.0268% | outcome [13] | Potency [3] | Potency [14] | Potency [15] | outcome [16] | outcome [17] | outcome [18] | outcome [19] | outcome [20] | Potency [5] | Potency [6] | Potency [7] | Potency [8] | Potency [9]

BrC/C=C/CBr
inactive: caspase-3 activation [1] -0.978% | outcome [10] | caspase-3 activation [11] 2.1% | outcome [12] | outcome [13] | Potency [3] | Potency [14] | Potency [15] | outcome [16] | outcome [17] | outcome [18] | outcome [19] | outcome [20] | Potency [5] | Potency [6] | Potency [7] | Potency [8] | Potency [9]

Nc1nc2ccccc2[nH]1
inactive: caspase-3 activation [1] -0.927% | outcome [10] | caspase-3 activation [11] 0.0156% | outcome [12] | outcome [13] | Potency [3] | Potency [14] | Potency [15] | outcome [16] | outcome [17] | outcome [18] | outcome [19] | outcome [20] | Potency [5] | Potency [6] | Potency [7] | Potency [8] | Potency [9]

CC(=O)c1cccc([N+](=O)[O-])c1
inactive: caspase-3 activation [1] 1.01% | outcome [10] | caspase-3 activation [11] 2.43% | outcome [12] | outcome [13] | Potency [3] | Potency [14] | Potency [15] | outcome [16] | outcome [17] | outcome [18] | outcome [19] | outcome [20] | Potency [5] | Potency [6] | Potency [7] | Potency [8] | Potency [9]

O=c1[nH][nH]c(=O)c2cc([N+](=O)[O-])ccc12
inactive: caspase-3 activation [1] -0.0154% | outcome [10] | outcome [12] | outcome [13] | Potency [3] | Potency [14] | Potency [15] | outcome [16] | outcome [17] | outcome [18] | outcome [19] | outcome [20] | Potency [5] | Potency [6] | Potency [7] | Potency [8]

Cc1cc(C(=O)O)ccc1[N+](=O)[O-]
inactive: caspase-3 activation [1] 0.159% | outcome [10] | caspase-3 activation [11] 1.07% | outcome [12] | outcome [13] | Potency [3] | Potency [14] | Potency [15] | outcome [16] | outcome [17] | outcome [18] | outcome [19] | outcome [20] | Potency [6] | Potency [7] | Potency [8] | Potency [9]
